Our source for the Potency values is PubChem BioAssay (Tox21).

Values joined by “and” are separate entries in the source; they are usually repeats but may differ in a detail not shown here. Equal entries are not always repeated. Inconclusive results are not listed. A call without a number means that no potency is given here. Active and inactive are the calls of the source. Calls come from the whole dose curve; as a rule, active = well fitted inhibition curve with a large enough effect in the signal ratio in the repeat runs (not every such curve was filed as active); inconclusive = weak or mixed curves, or effect the other way; inactive = no such curve, though single readings can be large or run the other way; the % refers to the signal ratio.
Potency is the fitted concentration of half-maximal effect.

Androgen receptor (Homo sapiens), sequence (P10275 whole entry, looked up): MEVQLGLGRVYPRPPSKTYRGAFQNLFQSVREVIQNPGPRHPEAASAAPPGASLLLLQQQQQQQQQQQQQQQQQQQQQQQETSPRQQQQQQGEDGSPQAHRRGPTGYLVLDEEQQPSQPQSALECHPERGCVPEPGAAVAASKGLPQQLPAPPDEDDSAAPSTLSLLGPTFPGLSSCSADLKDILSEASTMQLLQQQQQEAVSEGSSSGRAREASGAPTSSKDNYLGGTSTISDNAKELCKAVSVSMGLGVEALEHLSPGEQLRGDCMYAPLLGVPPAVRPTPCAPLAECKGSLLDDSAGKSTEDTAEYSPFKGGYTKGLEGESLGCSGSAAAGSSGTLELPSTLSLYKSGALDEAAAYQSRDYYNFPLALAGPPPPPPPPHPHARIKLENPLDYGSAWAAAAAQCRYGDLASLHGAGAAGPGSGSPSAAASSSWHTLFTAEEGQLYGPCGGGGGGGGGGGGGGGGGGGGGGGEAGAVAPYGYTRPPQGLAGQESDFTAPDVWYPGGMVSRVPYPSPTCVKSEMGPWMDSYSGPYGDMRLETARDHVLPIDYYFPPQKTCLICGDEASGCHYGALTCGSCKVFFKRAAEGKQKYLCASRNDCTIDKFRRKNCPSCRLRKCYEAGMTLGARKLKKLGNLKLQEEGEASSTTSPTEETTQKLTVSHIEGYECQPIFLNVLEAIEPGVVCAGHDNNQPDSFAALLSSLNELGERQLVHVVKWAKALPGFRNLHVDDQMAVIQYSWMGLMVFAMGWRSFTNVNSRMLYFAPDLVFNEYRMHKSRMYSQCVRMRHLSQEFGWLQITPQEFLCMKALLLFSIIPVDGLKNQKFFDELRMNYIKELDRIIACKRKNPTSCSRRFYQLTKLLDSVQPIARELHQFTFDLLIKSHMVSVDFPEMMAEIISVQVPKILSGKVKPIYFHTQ

In this experiment the target is Androgen receptor (Homo sapiens) (UniProt P10275). The experiment is described as follows: qHTS assay to identify small molecule antagonists of the androgen receptor (AR) signaling pathway (AID 743035). As to conditions: HEK293 AR-UAS-bla, R1881-stimulated, beta-lactamase FRET, 16 h; series mostly up to 58.5 µM. The source says:
National Center for Advancing Translational Sciences [NCATS]
NIH Chemical Genomics Center [NCGC]
U.S. Environmental Protection Agency [EPA]
National Institutes of Environmental Health Sciences [NIEHS]
National Toxicology Program [NTP]
U.S. Food and Drug Administration [FDA]
Androgen receptor (AR), a nuclear hormone receptor, plays a critical role in AR-dependent prostate cancer and other androgen related diseases. Endocrine disrupting chemicals (EDCs) and their interactions with steroid hormone receptors like AR may cause disruption of normal endocrine function as well as interfere with metabolic homeostasis, reproduction, developmental and behavioral functions. To identify the compounds that inhibit AR signaling, GeneBLAzer AR-UAS-bla-GripTite cell line (Invitrogen, Carlsbad, CA, USA) containing a beta-lactamase reporter gene under control of an Upstream Activator Sequence (UAS) stably integrated into HEK293 cells was used to screen the Tox21 10K compound library.
Tox21 Assay Protocol Summary:
AR-bla cells were dispensed at 2,000 cells/5 uL of assay medium per well into black wall/clear-bottom 1536-well plates using a Multidrop Combi (ThermoFisher Scientific, Waltham, MA) dispenser. After the assay plates were incubated at a 37C and 5% CO2 for 4 hr, 23 nL of compounds dissolved in DMSO, positive controls or DMSO only was transferred to the assay plate by a Pintool station (Kalypsys, San Diego, CA), followed by addition of 1 uL of agonist (R1881) in culture medium using a Bioraptr Flying Reagent Dispenser (FRD) workstation (Beckman Coulter, Indianapolis, IN, USA). The plates were incubated at a 37C and 5% CO2 for 16 h. After 1 uL of LiveBLAzerTM B/G FRET substrate was added using a Bioraptr FRD, the plates were incubated at room temperature for 2 h and fluorescence intensity was measured by an Envision plate reader (PerkinElmer, Shelton, CT).
Regarding `CC(=O)[C@]1(O)Cc2c(O)c3c(c(O)c2[C@@H](O[C@H]2C[C@H](N)[C@H](O)[C@H](C)O2)C1)C(=O)c1ccccc1C3=O`, the Potency is 3.38 µM (active).

`Nc1c(CC(=O)O)cccc1C(=O)c1ccccc1`: the Potency result is “inactive”. The same measure for `CC1(C)C[C@@H]1C(=O)N/C(=C\CCCCSC[C@H](N)C(=O)O)C(=O)O`: “inactive”; for `O=C(O)COc1ccc(C(=O)c2cccs2)c(Cl)c1Cl`: “inactive”. As for `O=C(O)Cc1nn(Cc2ccc(Br)cc2F)c(=O)c2ccccc12`, the entry is “inactive”; as for `NC[C@@H]1CC[C@@H](N)[C@@H](O[C@H]2[C@H](O)[C@@H](O[C@H]3O[C@H](CO)[C@@H](O)[C@H](N)[C@H]3O)[C@H](N)C[C@@H]2N)O1`, “inactive”; as for `CCOc1cc(CC(=O)N[C@@H](CC(C)C)c2ccccc2N2CCCCC2)ccc1C(=O)O`, “inactive”. As for `CC(C)NCC1CCc2cc(CO)c([N+](=O)[O-])cc2N1` (stereo not given), the entry is “inactive”; as for `C=CC1=C(C(=O)O)N2C(=O)[C@@H](NC(=O)/C(=N\O)c3csc(N)n3)[C@H]2SC1` (stereo in doubt), “inactive”; as for `CCOC(=O)[C@H](CCc1ccccc1)N[C@@H](C)C(=O)N1[C@H](C(=O)O)C[C@H]2CCCC[C@@H]21`, “inactive”. Consider `CC[C@@H](C(=O)[C@@H](C)[C@@H](O)[C@H](C)CCc1ccc(C)c(O)c1C(=O)O)[C@H]1O[C@](CC)([C@H]2CC[C@](O)(CC)[C@H](C)O2)C[C@@H]1C`, for which the Potency was 15.1 µM (active).

As for `C=C1C(CCl)(CCl)C2(Cl)C(Cl)C(Cl)C1(Cl)C2(Cl)Cl` (stereo not given), the Potency was 34.3 µM (active). As for `C/C=C/C1=C(C(=O)O)N2C(=O)[C@@H](NC(=O)[C@H](N)c3ccc(O)cc3)[C@H]2SC1`, the entry is “inactive”; as for `COc1c(O)cc2c(c1O)[C@@H]1O[C@H](CO)[C@@H](O)[C@H](O)[C@H]1OC2=O`, “inactive”.

With `CC1=C(/C=C/C(C)=C/C=C/C(C)=C/C=C/C=C(C)/C=C/C=C(C)/C=C/C2=C(C)CCCC2(C)C)C(C)(C)CCC1`, the Potency entry was “inactive”. As for `O=P(O)(O)OP(=O)(O)OP(=O)(O)O`, the entry is “inactive”. `CCC[C@@H]1C[C@@H](C(=O)N[C@@H]([C@H]2O[C@H](SC)[C@H](OP(=O)(O)O)[C@@H](O)[C@H]2O)[C@H](C)Cl)N(C)C1`: the Potency entry was “inactive”. The same measure for `CC12CCC(C1)C(C)(C)C2=O` (stereo not given): “inactive”. For the compound `CC(=O)OCC1=C(C(=O)O)N2C(=O)[C@@H](NC(=O)Cc3ccccc3)[C@H]2SC1`, the Potency result was “inactive”. As for `CC(C)OC(=O)Nc1ccc2nc(-c3cscn3)[nH]c2c1`, the figure is 4.25 µM (active).

Consider `O=C(O)C[C@H](O)C[C@H](O)/C=C/c1c(C2CC2)nc2ccccc2c1-c1ccc(F)cc1`, for which the Potency was 1.69 µM (active). The same measure for `COC(=O)C[C@](O)(CCCC(C)(C)O)C(=O)O[C@@H]1C(OC)=CC23CCCN2CCc2cc4c(cc2[C@H]13)OCO4` (stereo not given in full): 75.6 nM (active) and 67.4 nM (active); for `NCCCC[C@H](NC(=O)[C@@H]1CCCN1C(=O)[C@@H]1CSSC[C@H](N)C(=O)N[C@@H](Cc2ccc(O)cc2)C(=O)N[C@@H](Cc2ccccc2)C(=O)N[C@@H](CCC(N)=O)C(=O)N[C@@H](CC(N)=O)C(=O)N1)C(=O)NCC(N)=O`: “inactive”; for `CC(C)c1ncc([N+](=O)[O-])n1C`: “inactive”.

`COc1ccc(/C=C/C(=O)O)cc1`: the Potency entry was “inactive”. On to `Oc1ccc(Cl)c2c1CCC2`, for which the Potency result was “inactive”. For the compound `C[C@@H]1C(=O)NC2=Nc3cccc(Cl)c3CN21`, the Potency entry is “inactive”. The same measure for `CCN(CC)CCn1c(=O)c(Cc2ccc(OC)cc2)nc2ccccc21`: “inactive”. The same measure for `O=C(O)COc1ccccc1/C=N/NC(=O)c1ccncc1`: “inactive”; for `O=C(O)/C=C/C(O)c1ccc(Cl)cc1` (stereo not given): “inactive”; for `NC(N)=NCC1COC2(CCCCC2)O1` (stereo not given): “inactive”. As to `CO/N=C(\C(=O)N[C@@H]1C(=O)N2C(C(=O)O)=C(C[N+]3(C)CCCC3)CS[C@H]12)c1csc(N)n1`, the Potency entry is “inactive”. `NC(=O)c1cc[n+](CC2=C(C(=O)O)N3C(=O)[C@@H](NC(=O)C(c4ccccc4)S(=O)(=O)[O-])[C@H]3SC2)cc1` (stereo not given in full): the Potency entry is “inactive”.

Regarding `O=C(O)[C@@H]1C[C@H](CP(=O)(O)O)CCN1`, the Potency entry is “inactive”. For the compound `CCCCCCCCCCCCCCCCCCNC(=O)OC1CCN(C(=O)OC[C@H](COC(=O)N(Cc2cccc[n+]2CC)C(=O)c2ccccc2OC)OC)CC1`, the Potency is 10.7 µM (active).

On to `CC[C@H](C)C(=O)O[C@H]1CCC=C2C=C[C@H](C)[C@H](CC[C@@H]3C[C@@H](O)CC(=O)O3)[C@H]21`, for which the Potency is 15.1 µM (active).

`O=C1C2CC3CC1CC(O)(C3)C2`: the Potency entry is “inactive”. For `N[C@@H](Cc1cnc[nH]1)C(=O)O`, the Potency entry is “inactive”.

For `O=P(O)(O)CP(=O)(O)O`, the Potency result was “inactive”. As for `C[N+]1(CCCCC[N+]2(C)CCCC2)CCCC1`, the entry is “inactive”.
